Laboratory results taken from PubChem BioAssay (NCI).
About 83,000 compounds went through this panel and 20% of them were active in at least one assay; those are over-represented in the sample as a whole.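 A percent growth of 40 corresponds to 60% growth inhibition; 0 means no net growth; -100 means all cells died. Active threshold: below 10.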 Unmarked numbers belong to inactive results. The source made the active and inactive calls.

Experiments:
Experiment in all cases: NCI-60 one-dose screen, 48 h (100 = growth as untreated, 0 = no growth, -100 = all killed)
Settings in all cases: 10 µM unless noted
[1] = tested on: T-47D breast
[2] = tested on: BT-549 breast
[3] = tested on: MDA-MB-435 melanoma
[4] = tested on: HCT-116 colon
[5] = tested on: HCC-2998 colon
[6] = tested on: KM12 colon
[7] = tested on: MDA-MB-468 breast
[8] = tested on: SW-620 colon
[9] = tested on: MCF7 breast

| Compound | growth [1] | growth [2] | growth [3] | growth [4] | growth [5] | growth [6] | growth [7] | growth [8] | growth [9] |
| --- | --- | --- | --- | --- | --- | --- | --- | --- | --- |
| NS(=O)(=O)c1ccc(CCNC(=O)CSc2ccc(-c3ccc(Br)cc3)nn2)cc1 | 41.2% | 39.5% | 59.1% | 21.3% | 92.5% | 66.4% | 20.8% |  |  |
| CC12CC[C@@H]3[C@]4(C)COC(c5cn[nH]c5-c5cccc(Cl)c5)O[C@@H]4CC[C@@]3(C)[C@@H]1CC(C1=CCOC1=O)O2 (some centres not stated) | 17.7% | 0.371% (active) | 44.1% | 19.1% | 40.7% | 17.9% | 7.22% (active) |  |  |
| CC1(C)CC[C@]2(C(=O)Nc3ccccc3)CC[C@]3(C)C(=CCC4[C@@]5(C)C[C@@H](O)[C@H](O)[C@@](C)(CO)C5CC[C@]43C)C2C1 (some centres not stated) | 26.9% |  | 47.9% | 34.3% | 81.9% | 55.7% |  | 72.2% | 19.6% |
| CC1(C)CC[C@]2(C(=O)O)CC[C@]3(C)C(=CCC4[C@@]5(C)C[C@@H](O)[C@@H]6OC(c7ccccc7F)OC[C@@]6(C)C5CC[C@]43C)C2C1 (some centres not stated) | 21.3% | -15.9% (active) | 17.4% | -0.989% (active) | 11.1% | 7.3% (active) | 5.82% (active) |  | 4.83% (active) |
| COc1ccc(C(=O)/C=C/c2ccc3ccccc3c2)cc1S(N)(=O)=O | -39.5% (active) |  | 1.97% (active) | -97.8% (active) | -76.9% (active) | -74% (active) |  | -42.8% (active) | -75.2% (active) |
| COc1cc2oc(-c3cccc(C(=O)Nc4ccc(Cl)cc4)c3)cc(=O)c2c(OCCNC(=O)[C@H](CO)NC(=O)OC(C)(C)C)c1OC | 29% | -52.3% (active) | 3.55% (active) | 7.19% (active) | -7.27% (active) | 17.3% | -4.81% (active) |  | 6.34% (active) |
| CSc1ccc(NC(=O)c2ccc3nnn(/C(C#N)=C/c4ccccn4)c3c2)cc1 | -73.4% (active) | -70.4% (active) | -78.4% (active) | 0.694% (active) | -70.6% (active) | -70.4% (active) | -71.3% (active) |  | -71.3% (active) |
| CC1CN(c2oc(-c3ccc([N+](=O)[O-])cc3)nc2C#N)CC(C)O1 (configuration not stated) | 97.4% | 107% | 100% | 108% | 101% | 103% | 125% |  | 88.4% |
| N/C(=N\c1nc2ccccc2s1)NC(=O)NCCCCCCO | 9.9% (active) | 21.4% | 41.2% | 36.9% | 82% | 55.1% | 2.33% (active) |  | 30% |
| N#Cc1c(-c2cccc(Cl)c2Cl)cc(-c2ccc3ccccc3c2)[nH]c1=O | 37.6% | -5.5% (active) | 94.9% | 2.78% (active) | 75.6% | 98.4% | 71.4% |  | 52.9% |
| Cc1ccc(-c2nnc3ccc(N/N=C/c4ccccc4)nn23)cc1 | 98.8% |  | 76.1% | 99.5% | 111% | 57.2% |  | 90.6% | 47.9% |
| N#Cc1ccc(C(=O)Nn2c(N)cc3ccccc3c2=O)cc1 | 54.3% | 85.4% | 107% | 81.7% | 108% | 103% | 76.4% |  | 39.3% |
| Cc1c(C(=O)NNC(=O)c2ccc(Cl)cc2)nnn1-c1ccc(Br)cc1 | 93% | 96.5% | 100% | 89.5% | 105% | 104% | 95.6% |  | 84.3% |
| COc1cc(OC)cc(-c2cc3ccc(N(C)C)cc3c(=O)[nH]2)c1 | 82% |  | 5.03% (active) | 8.72% (active) | 40.7% | 16.7% | 40.2% | 33.8% | 22.5% |
| Cc1ncsc1-c1ccc(CNC(=O)[C@@H]2C[C@@H](O)CN2C(=O)[C@@H](NC(=O)C2(F)CC2)C(C)(C)C)c(OCCOCCOCCOCCOc2nc(Nc3cc(S(C)(=O)=O)ccc3N[C@@H](c3cccc4c3OC(F)(F)O4)c3ncccc3Cl)nc(N3CCNCC3)n2)c1 | 76.6% | -34.3% (active) | 86.9% | 69.5% | 71.2% | 71.2% | -19.8% (active) |  | 5.45% (active) |
| CC(C)CSc1nc(NCCc2c[nH]c3ccccc23)c(C#N)c(-c2ccccc2)n1 | 30.9% |  | 71.7% | 11.6% | 43.5% | 35.3% |  | 36.1% | 20.1% |
